Drawing on PubChem BioAssay (NCATS), this text covers max response and Potency for 40 compounds.

Structures are written as SMILES. Results filed as inconclusive are left out. Values without a mark were called inactive. Activity calls are given as the source filed them. Calls come from the whole dose curve; as a rule, active = well fitted inhibition curve with a large enough effect; inconclusive = small, poorly fitted or top-dose-only effect; inactive = flat fitted curve, though single readings scatter.
% is set by controls: 0 for no effect and ±100 for the full control effect; potency is the fitted concentration of half-maximal effect.

The subject of the experiment is KB-3-1. Put plainly: Cytotoxic Profiling of Annotated Libraries Using Quantitative High-Throughput Screening (AID 1296008). Note: nearly all actives have a fitted effect of over 60% in size. The note with it: Five cell lines viability, CellTiter-Glo ATP luminescence, 48-72 h; max response: hits give low values. The essentials:
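Cells exposed to compounds for 48 or 72 hr at 37 degrees Celsius. Viability read as ATP-coupled luminescence with CellTiter-Glo after 10 min at room temperature.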
`Oc1cc(O)cc(O)c1`: the max response is 3%.
The same measure, in the same setting: with `CCCOc1cc(N)ccc1C(=O)OCCN(CC)CC` the figure was -11.4%; with `CCCCCCCCCCCCCCCCCCCCCC(=O)Nc1ccn([C@@H]2O[C@H](CO)[C@@H](O)[C@@H]2O)c(=O)n1`, 3.81%; with `CC1CC(O)CC(C)(C)C1` (stereo not given), 4.01%.
Same read-out and setting: as for `CCCCCCOC(=O)c1cccnc1`, the figure is 6.05%; as for `CCCCCCCCCCCCCCCCCC(=O)OC[C@@H](O)[C@H]1OC[C@H](O)[C@H]1O`, -10%.
Same read-out and setting: as for `CN(CCO)CC(O)Cn1cnc2c1c(=O)n(C)c(=O)n2C` (stereo not given) (tested in a mixture with another compound), the figure is -4.03%; as for `C[C@H](O)CN(C)C`, 10.7%; as for `COc1ccc(/C=N/NC(=O)c2ccncc2)c(C(=O)O)c1OC`, -1.02%.
Regarding `Cc1cc(-c2ccc(N=Nc3ccc4c(S(=O)(=O)O)cc(S(=O)(=O)O)c(N)c4c3O)c(C)c2)ccc1N=Nc1ccc2c(S(=O)(=O)O)cc(S(=O)(=O)O)c(N)c2c1O`, the Potency was 8.2 µM (active).
As for `C=Cc1ccc(S(=O)(=O)O)cc1`, the max response is 36.9%.
Same read-out and setting: as for `CN1CCc2c(c3ccccc3n2Cc2ccccc2)C1`, the figure is 8.09%.
The same measure, in the same setting: as for `CC(CC=O)CCCC(C)(C)O` (stereo not given), the figure is 7.65%.
Take `Cc1cc(-c2ccc(N=Nc3c(S(=O)(=O)O)cc4cc(S(=O)(=O)O)cc(N)c4c3O)c(C)c2)ccc1N=Nc1c(S(=O)(=O)O)cc2cc(S(=O)(=O)O)cc(N)c2c1O`: the Potency was 9.2 µM (active).
Regarding `COC(=O)CCC[N+](C)(C)C`, the max response was -6.27%.
Still for that read-out and setting: as for `[O]=[Bi][O][Bi]=[O]`, the figure is -13.6%.
Same read-out and setting: with `NC(Cc1ccccc1)C(=O)O` (stereo not given) the figure was 4.99%; with `O=C(O)CCC/C=C\C[C@@H]1[C@@H](/C=C/[C@@H](O)COc2cccc(C(F)(F)F)c2)[C@H](O)C[C@@H]1O`, -14.2%; with `COc1ccc2c(c1)N(C[C@H](C)CN(C)C)c1ccccc1S2`, -8.39%.
In the case of `CNC(C)CCC=C(C)C` (stereo not given), the max response was -7.11%.
Consider `COc1cc(S(C)=O)ccc1-c1nc2ncccc2[nH]1` (stereo not given), for which the max response is 26.5%.
In the case of `CC(C)CCCC(C)NC(C)C` (stereo not given), the max response was 0.846%.
On to `O=C(NNCNNC(=O)c1ccncc1)c1ccncc1`, for which the max response was 1.42%.
As for `CCCCCCCCCCCCCCCCOCCOCCOCCOCCOCCOCCOCCOCCOCCOCCOCCOCCOCCOCCOCCOCCOCCOCCOCCOCCO`, the max response was -16.1%.
With `CCN1C(=O)NC(c2ccccc2)C1=O` (stereo not given), the max response is 16.5%.
With `CC[C@H]1NC(=O)[C@@H](NC(=O)c2ncccc2O)[C@@H](C)OC(=O)[C@H](c2ccccc2)NC(=O)[C@@H]2CC(=O)CCN2C(=O)[C@H](Cc2ccccc2)N(C)C(=O)[C@@H]2CCCN2C1=O`, the max response is 2%.
The same measure, in the same setting: as for `COC(=O)C(CN)c1c[nH]c2ccc(OC)cc12` (stereo not given), the figure is 9.41%; as for `CCCCO`, -19.5%.
The same measure, in the same setting: as for `NCC[C@H](O)C(=O)N[C@@H]1C[C@H](N)[C@@H](O[C@H]2O[C@H](CN)CC[C@H]2N)[C@H](O)[C@H]1O[C@H]1O[C@H](CO)[C@@H](O)[C@H](N)[C@H]1O`, the figure is 4.22%; as for `CC1C(=O)CC2C3(C)CCC2(C(C)C(=O)O)C(=O)C13` (stereo not given), 5.4%.
On to `CC1CCCCN1CCCOC(=O)c1ccccc1` (stereo not given), for which the max response is 7.8%.
With `CC1=C(/C=C/C(C)=C/C=C/C(C)=C/C=C/C=C(C)/C=C/C=C(C)/C=C/C2=C(C)C[C@@H](O)CC2(C)C)C(C)(C)C[C@H](O)C1`, the max response was -5.35%.
Still for that read-out and setting: with `CN(C)CCOc1ccc(/C(=C(/CCCl)c2ccccc2)c2ccccc2)cc1` the figure was -3.21%; with `O[C@@H]([C@H](O)[C@H](O)CBr)[C@H](O)CBr`, -3.83%.
Same read-out and setting: as for `CC1(O)CCC(C(C)(C)O)CC1` (stereo not given), the figure is -9.81%; as for `CNC(=O)OCc1cccc(COC(=O)NC)n1`, 2.4%; as for `NC(=O)OC[C@@H]1[C@H](NC(=O)/C(=N\OCC(=O)O)c2csc(N)n2)C(=O)N1S(=O)(=O)O`, -1.39%.
Turning to `CO/N=C(\C(=O)N[C@@H]1C(=O)N2C(C(=O)O)=C(C[N+]3(C)CCCC3)CS[C@H]12)c1csc(N)n1`, the max response is 2.85%.
With `CCN(CC)CCC(=O)N1c2ccccc2Sc2ccc(Cl)cc21`, the max response is 24.4%.
On to `NC(=O)[C@@H]1C[C@]2(NC(=O)NC2=O)c2cc(F)ccc2O1`, for which the max response was -7.8%.
